Consider 13 compounds from PubChem BioAssay (NCI).

The panel holds about 83,000 compounds, 20% with a hit somewhere; the sample as a whole holds those more often.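 Interpretation: 100, growth as untreated; towards 0, rising growth inhibition; 0, no net growth; 0 to -100, cell death. Compounds scoring below 10 were considered active.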 Unmarked numbers belong to inactive results. Activity calls are given as the source filed them.

Some test systems named below: HCT-15 colon; HT29 colon; SNB-75 CNS; SNB-19 CNS; U251 CNS; PC-3 prostate; SK-MEL-5 melanoma; UACC-62 melanoma; LOX IMVI melanoma; SK-MEL-28 melanoma.
Common to all, as to assay: NCI-60 one-dose screen, 48 h (100 = growth as untreated, 0 = no growth, -100 = all killed)
What all share (details): 10 µM unless noted

With `CN1CC(c2ccccc2)C(C(=O)c2ccc(Br)cc2)C12C(=O)Nc1ccccc12` (stereo not given), the growth with HCT-15 colon is 95.7%; in the assay with HT29 colon it was 87.2%; in the assay with SNB-75 CNS it was 96.1%; with SNB-19 CNS, 89.9%; with U251 CNS, 94.1%; with PC-3 prostate, 70.7%. In addition, the growth in the assay with SK-MEL-5 melanoma is 99%; in the assay with UACC-62 melanoma, 78.4%; with LOX IMVI melanoma it was 97.3%; with SK-MEL-28 melanoma, 114%.

On to `C#CCOc1ccc(C2=NN(C)C3N=C(Cl)c4ncn(C)c4N23)cc1OCC#C` (stereo not given), for which the growth in the assay on HCT-15 colon was 92.1%; in the assay with HT29 colon it was 103%; with SNB-75 CNS it was 97.6%; with SNB-19 CNS, 103%; with U251 CNS it was 98.7%; in the assay on PC-3 prostate, 91.1%. Further, the growth is 86.1% in the assay on SK-MEL-5 melanoma, 84.3% with UACC-62 melanoma, 89.2% with LOX IMVI melanoma and 96.5% with SK-MEL-28 melanoma.

For `CCOC(=O)CC1CSC(N/N=C(/C)c2cccc(C(F)(F)F)c2)=N1` (stereo not given), the growth in the assay with HCT-15 colon was 93.8%; in the assay with HT29 colon, 94.3%; in the assay with SNB-75 CNS it was 98.3%; in the assay with SNB-19 CNS it was 106%; in the assay on U251 CNS, 98.4%; in the assay with PC-3 prostate it was 97.8%. In addition, the growth is 105% with SK-MEL-5 melanoma, 97.1% with UACC-62 melanoma, 104% with LOX IMVI melanoma and 107% with SK-MEL-28 melanoma.

On to `C/C=C(/C)C(=O)O[C@@H]1CC(C)(C)CC2C34OC(=O)[C@@]21CC[C@@]3(C)[C@]1(C)CCC2C(C)(C)C(=O)CC[C@]2(C)C1C[C@@H]4O` (stereo not given in full), for which the growth in the assay with HCT-15 colon is 38.4%; in the assay on HT29 colon, 65.1%; in the assay on SNB-75 CNS it was 64.1%; in the assay with SNB-19 CNS, 78.6%; in the assay with U251 CNS, 46.9%; in the assay on PC-3 prostate it was 25.4%. In addition, the growth in the assay with SK-MEL-5 melanoma was 27.8%; with UACC-62 melanoma it was 55.3%; in the assay with LOX IMVI melanoma, 33.5%; in the assay with SK-MEL-28 melanoma, 75.8%.

As to `CCOC(=O)c1c(NC(=S)Nc2ccc([N+](=O)[O-])cc2)sc2c1CCCCC2`, the growth in the assay with HCT-15 colon is 66.6%; in the assay on HT29 colon, 105%; in the assay on SNB-75 CNS, 86.6%; in the assay on SNB-19 CNS it was 82.2%; with U251 CNS it was 76.6%; in the assay with PC-3 prostate it was 43.6%. For the same compound, the growth in the assay with SK-MEL-5 melanoma was 42.6%; with UACC-62 melanoma it was 47.8%; with LOX IMVI melanoma, 84.4%; in the assay with SK-MEL-28 melanoma, 85.5%.

For the compound `COC(=O)[C@@H](Cc1c[nH]c2ccccc12)NC[C@@H](O)CN1C(=O)/C(=C\c2cc(OC)c(OC)c(OC)c2)c2ccccc21`, the growth was 53.9% in the assay with HCT-15 colon; 40.9% in the assay with HT29 colon; 58.3% with SNB-75 CNS; 66.2% with SNB-19 CNS; 55.6% in the assay with U251 CNS; 46.2% in the assay with PC-3 prostate. In addition, the growth in the assay on SK-MEL-5 melanoma is 59.8%; in the assay with UACC-62 melanoma, 49.8%; in the assay with LOX IMVI melanoma, 50.9%; in the assay with SK-MEL-28 melanoma, 85.5%.

As for `CCN1C(=O)N(CC)C2C1NN=c1s/c(=C\c3ccccc3)c(=O)n12` (stereo not given), the growth was 11% in the assay with HCT-15 colon; 3.09% (active) in the assay with HT29 colon; 20.8% in the assay on SNB-75 CNS; 27.1% in the assay with SNB-19 CNS; 8.08% (active) with U251 CNS; 23.9% in the assay on PC-3 prostate. Besides, the growth with SK-MEL-5 melanoma is -9.58% (active); in the assay with UACC-62 melanoma, 24.3%; in the assay with LOX IMVI melanoma, 15.9%; in the assay on SK-MEL-28 melanoma, 60.6%.

Take `COc1cc2c(c(OC)c1OC)CCC(c1cccc(NC(=O)c3cccc(Cl)c3)c1)O2` (stereo not given): the growth in the assay on HCT-15 colon is 83.6%; with HT29 colon, 73.7%; in the assay with SNB-75 CNS, 85.6%; in the assay on SNB-19 CNS, 91.8%; with U251 CNS it was 91.1%; in the assay with PC-3 prostate, 66.6%. In addition, the growth is 79.6% in the assay on SK-MEL-5 melanoma, 68.1% in the assay with UACC-62 melanoma, 96.2% in the assay on LOX IMVI melanoma and 92.1% in the assay with SK-MEL-28 melanoma.

As to `Cn1ccnc1C(=O)/C=C/c1ccc(C(=O)Nc2c(F)c(F)c(F)c(F)c2F)cc1`, the growth in the assay on HCT-15 colon is -15.5% (active); in the assay with HT29 colon, 1.2% (active); with SNB-75 CNS, 7.64% (active); in the assay with SNB-19 CNS, 5.66% (active); in the assay with U251 CNS it was -48.9% (active); in the assay on PC-3 prostate, 7.27% (active). Besides, the growth in the assay on SK-MEL-5 melanoma was 53.1%; in the assay on UACC-62 melanoma it was 29.3%; in the assay with LOX IMVI melanoma, -83.5% (active); in the assay on SK-MEL-28 melanoma, 82.5%.

As for `CCC(=C(c1ccc(OCCN(CC)CC)cc1)c1ccc(OCCN(CC)CC)cc1)c1ccc(Cl)cc1`, the growth was -81% (active) in the assay on HCT-15 colon; -68% (active) in the assay with HT29 colon; -73.6% (active) in the assay with SNB-75 CNS; -56.1% (active) with SNB-19 CNS; -87.8% (active) in the assay with U251 CNS; -50.7% (active) with PC-3 prostate. In addition, the growth in the assay on SK-MEL-5 melanoma is -98.2% (active); in the assay with UACC-62 melanoma it was -68.3% (active); with LOX IMVI melanoma, -87% (active); in the assay with SK-MEL-28 melanoma it was -86.9% (active).

On to `O=C(Nc1ncc(Cc2ccccc2)s1)c1cc(-c2ccccc2)nc2ccccc12`, for which the growth in the assay on HCT-15 colon is 94.7%; with HT29 colon, 104%; in the assay with SNB-75 CNS, 92.6%; in the assay on SNB-19 CNS, 98.1%; with U251 CNS it was 98.2%; with PC-3 prostate, 94.8%. Moreover, the growth in the assay on SK-MEL-5 melanoma is 98.8%; with UACC-62 melanoma, 89.8%; with LOX IMVI melanoma it was 86.7%; in the assay on SK-MEL-28 melanoma, 105%.

Consider `CO[C@H]1/C=C/O[C@@]2(C)Oc3c(C)c(O)c4c(O)c(c5c(nc6cc(C)ccn65)c4c3C2=O)NC(=O)/C(C)=C\C=C\[C@H](C)[C@H](O)[C@@H](C)C(O)[C@@H](C)[C@H](OC(C)=O)[C@@H]1C` (stereo not given in full), for which the growth was 103% in the assay with HCT-15 colon; 96.7% in the assay on HT29 colon; 86.4% with SNB-75 CNS; 99.9% with SNB-19 CNS; 98.2% with U251 CNS; 90.4% in the assay with PC-3 prostate. Further, the growth in the assay on SK-MEL-5 melanoma was 103%; in the assay on UACC-62 melanoma it was 98%; in the assay on LOX IMVI melanoma, 95.9%; in the assay with SK-MEL-28 melanoma, 104%.

Turning to `O=C(O)/C=C\C(=O)Nc1ccc2c(c1)Cc1cc(F)ccc1-2`, the growth is 100% with HCT-15 colon; 96.3% with HT29 colon; 86% in the assay with SNB-75 CNS; 103% in the assay on SNB-19 CNS; 106% with U251 CNS; 97.3% in the assay with PC-3 prostate. Further, the growth in the assay on SK-MEL-5 melanoma was 101%; with UACC-62 melanoma it was 103%; in the assay on LOX IMVI melanoma, 96.4%; in the assay on SK-MEL-28 melanoma it was 105%.
